# Measured values taken from PubChem BioAssay.
# Activity calls are given as the source filed them. Unless noted, no rule for the calls is given here.
# What was measured:
# [1] = compound effects on lung adenocarcinoma cell viability – A549, calcein-AM fluorescence, 48 h, basal, profiling panel (AID 1162); conditions: higher = more signal; also: test concentration not given here
# [2] = compound effects on differentiated 3T3-L1 adipocyte viability – cell-based, 3T3-L1 adipocytes, calcein-AM fluorescence, 48 h, basal, profiling panel (AID 1163); conditions: 3T3-L1 adipocytes viability, higher = more signal; also: test concentration not given here
# [3] = compound effects on hepatocellular carcinoma cell viability – HepG2, calcein-AM fluorescence, 48 h, basal, profiling panel (AID 1164); conditions: higher = more signal; also: test concentration not given here
# [4] = compound effects on multiple myeloma cell viability – MM1S, calcein-AM fluorescence, 48 h, basal, profiling panel (AID 1165); conditions: higher = more signal; also: test concentration not given here
# [5] = calcein-AM signal in unstimulated myeloma cells – cell-based, calcein-AM fluorescence, 48 h, PK04 Diversity Set, profiling panel (AID 1166); conditions: RPMI8226 myeloma viability, higher = more signal;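 also: cells grown under basal conditions without added stimulus; test concentration not given here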
# [6] = JC-1 mitochondrial signal, unstimulated HepG2 cells – cell-based, JC-1 fluorescence, 24 h, 100 nL compound, profiling panel (AID 1167); conditions: HepG2 mitochondrial potential, higher = more signal; also: test concentration not given here
# [7] = JC-1 mitochondrial signal, unstimulated adipocytes – cell-based, JC-1 fluorescence, 3T3-L1 adipocytes, 24 h, 100 nL compound, profiling panel (AID 1168); conditions: JC-1 mitochondrial fluorescence, higher = more signal, called active from +8 up or from −8 down; also: test concentration not given here
# [8] = JC-1 mitochondrial signal, unstimulated myeloma cells – cell-based, JC-1 fluorescence, RPMI8226, 24 h, 100 nL compound, profiling panel (AID 1169); conditions: JC-1 mitochondrial potential fluorescence, higher = more signal; also: test concentration not given here
# [9] = JC-1 mitochondrial signal, unstimulated MM1S myeloma – cell-based, JC-1 fluorescence, 24 h, 100 nL compound, profiling panel (AID 1170); conditions: MM1S mitochondrial potential, higher = more signal; also: test concentration not given here
# [10] = resazurin metabolic signal in A549 cells – cell-based, resazurin fluorescence, 24 h, PK04 Diversity Set, profiling panel (AID 1171); conditions: A549 viability, higher = more signal, called active from +8 up or from −8 down; also: test concentration not given here
# [11] = resazurin metabolic signal in HepG2 cells – cell-based, resazurin fluorescence, 24 h, PK04 Diversity Set, profiling panel (AID 1172); conditions: HepG2 viability, higher = more signal; also: test concentration not given here
# [12] = budding yeast growth changes without added modifier – OD600, strain BY4716, 24 h, basal condition, primary screen (AID 1173); conditions: S. cerevisiae BY4716 growth, OD600, 24 h; higher = more signal, called active from +8 up or from −8 down
# [13] = viability profiling in MM1S myeloma cells – cell-based, resazurin fluorescence, basal, 24 h, PK04 Diversity Set, profiling panel (AID 1174); conditions: higher = more signal, called active from +8 up or from −8 down; also: test concentration not given here
# [14] = target: Dihydroorotate dehydrogenase (quinone), mitochondrial (Plasmodium falciparum (isolate 3D7)) (UniProt Q08210); assay: inhibition of P. falciparum DHODH – biochemical, C-terminal His tag, absorbance 600 nm, primary screen (AID 1175); conditions: PfDHODH enzyme, DCIP absorbance 600 nm; higher = more signal, called active from +8 up or from −8 down;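 also: recombinant parasite enzyme with a five histidine tag at its C terminus; test concentration not given here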
# Dihydroorotate dehydrogenase (quinone), mitochondrial (Plasmodium falciparum (isolate 3D7)), sequence (Q08210 whole entry, looked up): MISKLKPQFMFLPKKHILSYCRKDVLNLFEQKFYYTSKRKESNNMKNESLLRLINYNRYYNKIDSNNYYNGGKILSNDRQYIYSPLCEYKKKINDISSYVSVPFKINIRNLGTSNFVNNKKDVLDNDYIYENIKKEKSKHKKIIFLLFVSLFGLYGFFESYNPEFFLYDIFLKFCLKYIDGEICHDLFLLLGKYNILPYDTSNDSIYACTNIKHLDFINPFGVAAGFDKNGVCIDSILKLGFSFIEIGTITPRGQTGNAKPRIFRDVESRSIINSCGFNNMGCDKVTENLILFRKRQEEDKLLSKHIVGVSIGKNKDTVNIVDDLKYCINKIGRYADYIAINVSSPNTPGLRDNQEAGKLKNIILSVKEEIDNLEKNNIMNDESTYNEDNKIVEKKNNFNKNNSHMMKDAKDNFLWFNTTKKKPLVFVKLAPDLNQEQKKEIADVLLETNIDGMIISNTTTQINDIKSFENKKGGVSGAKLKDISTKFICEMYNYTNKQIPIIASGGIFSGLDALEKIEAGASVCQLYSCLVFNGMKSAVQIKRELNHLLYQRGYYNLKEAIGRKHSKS
# [15] = inhibition of PAO1 biofilm formation – strain PAO1, LB-PBS medium, absorbance 600 nm, primary screen (AID 1176); also: test concentration not given here; conditions: P. aeruginosa PAO1 growth/biofilm, A600, 12 h; higher = more signal
# [16] = growth modulation of vineyard yeast isolate – strain RM11-1a, OD600, basal, 24 h, primary screen (AID 1177);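 also: cultures grown under basal conditions with no added stressor; test concentration not given here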; conditions: S. cerevisiae RM11-1a growth, OD600, 24 h; higher = more signal, called active from +8 up or from −8 down
# [17] = growth of efflux-deficient E. coli DRC39 – strain DRC39, OD650, 24 h, E. coli filamentation inducers, primary screen (AID 1178);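 also: growth measured as culture turbidity by optical density at 650 nm; test concentration not given here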; conditions: E. coli DRC39 acrAB, higher = more signal, called active from +8 up or from −8 down
# [18] = growth of efflux-deficient E. coli DRC39 – strain DRC39, OD650, 48 h, E. coli filamentation inducers, primary screen (AID 1179);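 also: screen aims at cell division blockers that make cells filament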; conditions: E. coli DRC39 delta-acrAB growth, higher = more signal, called active from +8 up or from −8 down
# [19] = viability profiling in RPMI8226 myeloma cells – cell-based, resazurin fluorescence, basal, 24 h, PK04 Diversity Set, profiling panel (AID 1180); conditions: higher = more signal;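 also: RPMI8826 multiple myeloma cell line at 5000 cells per well; test concentration not given here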
# [20] = target: E3 ubiquitin-protein ligase XIAP (Homo sapiens) (UniProt P98170); assay: small molecules binding XIAP protein – biophysical, small-molecule microarray, fluorescence 635 nm, primary screen (AID 1181); conditions: higher = more signal;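 also: score merges 667 nm emission and signal to noise over triplicate slides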
# E3 ubiquitin-protein ligase XIAP (Homo sapiens), sequence (P98170 whole entry, looked up): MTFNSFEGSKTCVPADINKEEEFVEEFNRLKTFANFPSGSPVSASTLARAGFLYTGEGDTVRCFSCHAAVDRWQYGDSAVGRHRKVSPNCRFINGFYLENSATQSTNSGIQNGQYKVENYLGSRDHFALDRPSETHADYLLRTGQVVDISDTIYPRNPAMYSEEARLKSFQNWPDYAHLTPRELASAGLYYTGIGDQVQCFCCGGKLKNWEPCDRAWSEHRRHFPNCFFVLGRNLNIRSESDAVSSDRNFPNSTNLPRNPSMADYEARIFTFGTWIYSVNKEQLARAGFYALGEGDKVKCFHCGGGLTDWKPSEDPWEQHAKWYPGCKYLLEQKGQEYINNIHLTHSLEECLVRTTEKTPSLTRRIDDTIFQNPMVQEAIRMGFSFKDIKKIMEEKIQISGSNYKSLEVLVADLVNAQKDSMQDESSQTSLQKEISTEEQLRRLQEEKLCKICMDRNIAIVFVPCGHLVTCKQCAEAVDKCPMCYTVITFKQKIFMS
smiles,measurement,setting,value
CN(C)CCCNC(=O)[C@@H]1c2ccccc2C(=O)N(Cc2ccccc2C(F)(F)F)[C@H]1c1ccc(CO)cc1,z-score,[1],1.42
same,z-score,[2],0.747
same,z-score,[3],1.13
same,z-score,[4],0.353
same,z-score,[5],1.09
same,z-score,[6],2.98
same,z-score,[7],-0.343 (inactive)
same,z-score,[8],0.188
same,z-score,[9],-0.317
same,z-score,[10],1.45 (inactive)
same,z-score,[11],0.788
same,z-score,[12],-0.779 (inactive)
same,z-score,[13],0.744 (inactive)
same,composite z-score,[14],-0.0587 (inactive)
same,z-score,[15],-0.534 (inactive)
same,z-score,[16],0.171 (inactive)
same,z-score,[17],0.858 (inactive)
same,z-score,[18],0.783 (inactive)
same,z-score,[19],0.7
same,composite z-score,[20],-0.0344
CN(C)CCCCNC(=O)[C@H]1C[C@H]2C(=O)NCC(=O)N2[C@H]1c1ccc(O)cc1,z-score,[1],-0.685
same,z-score,[2],0.364
same,z-score,[3],-0.239
same,z-score,[4],0.34
same,z-score,[5],-0.0681
same,z-score,[6],-0.253
same,z-score,[7],-0.324 (inactive)
same,z-score,[8],0.347
same,z-score,[9],-0.371
same,z-score,[10],1.05 (inactive)
same,z-score,[11],1.1
same,z-score,[12],-0.0401 (inactive)
same,z-score,[13],0.917 (inactive)
same,composite z-score,[14],0.373 (inactive)
same,z-score,[15],-0.599 (inactive)
same,z-score,[16],1.56 (inactive)
same,z-score,[17],0.0662 (inactive)
same,z-score,[18],-0.363 (inactive)
same,z-score,[19],0.511
same,composite z-score,[20],0.147
CCOC(=O)C[C@H]1[C@H](OC(=O)c2ccccc2-c2ccccc2)[C@@H](NC(=O)c2ccc3ccccc3c2)c2cc(OCCCO)ccc2N1C(=O)Cc1ccc(OC)cc1,z-score,[1],0.0867
same,z-score,[2],0.152
same,z-score,[3],0.278
same,z-score,[4],0.306
same,z-score,[5],-0.543
same,z-score,[6],-0.175
same,z-score,[7],0.367 (inactive)
same,z-score,[8],-0.49
same,z-score,[9],0.0571
same,z-score,[10],-0.439 (inactive)
same,z-score,[11],-0.397
same,z-score,[12],0.118 (inactive)
same,z-score,[13],-0.142 (inactive)
same,composite z-score,[14],-0.0597 (inactive)
same,z-score,[15],-0.283 (inactive)
same,z-score,[16],-0.899 (inactive)
same,z-score,[17],-0.516 (inactive)
same,z-score,[18],-0.404 (inactive)
same,z-score,[19],-0.0439
same,composite z-score,[20],0.0711
COc1ccc(C(=O)Nc2cccc(CN3C(=O)[C@@]4(O[C@@H](CC(=O)N5CCC[C@H]5CO)[C@H]([Si](C)(C)c5ccc(OC)cc5)[C@H]4C)c4ccccc43)c2)cc1,z-score,[1],-0.273
same,z-score,[2],0.695
same,z-score,[3],-0.765
same,z-score,[4],-2.74
same,z-score,[5],-4.26
same,z-score,[6],1.98
same,z-score,[7],0.487 (inactive)
same,z-score,[8],-1.13
same,z-score,[9],-1.06
same,z-score,[10],-0.35 (inactive)
same,z-score,[11],-0.429
same,z-score,[12],-0.0739 (inactive)
same,z-score,[13],-1.17 (inactive)
same,composite z-score,[14],-5.69 (inactive)
same,z-score,[15],1.03 (inactive)
same,z-score,[16],0.844 (inactive)
same,z-score,[17],0.603 (inactive)
same,z-score,[18],0.274 (inactive)
same,z-score,[19],-1.25
same,composite z-score,[20],0.147
O=C1N(CCS(=O)(=O)c2ccccc2)c2ccccc2C[C@]12N=C(c1ccc(OCCCO)cc1)O[C@@H]2c1ccccc1,z-score,[1],-0.982
same,z-score,[2],0.0009
same,z-score,[3],0.207
same,z-score,[4],-0.967
same,z-score,[5],-2.48
same,z-score,[6],-0.484
same,z-score,[7],1.07 (inactive)
same,z-score,[8],-0.687
same,z-score,[9],-0.242
same,z-score,[10],-1.37 (inactive)
same,z-score,[11],-0.285
same,z-score,[12],0.376 (inactive)
same,z-score,[13],-2.11 (inactive)
same,composite z-score,[14],-2.58 (inactive)
same,z-score,[15],0.575 (inactive)
same,z-score,[16],2.74 (inactive)
same,z-score,[17],0.39 (inactive)
same,z-score,[18],-0.0504 (inactive)
same,z-score,[19],-0.885
same,composite z-score,[20],0.311
COCCOC(=O)N1C(=O)[C@@]2(c3cc(C#CCCO)ccc31)[C@H](c1ccc(OCCO)cc1)N1[C@H](c3ccccc3)[C@H](c3ccccc3)OC(=O)[C@H]1[C@@H]2C(=O)N1CCCCCCC1,z-score,[1],0.139
same,z-score,[2],0.005
same,z-score,[3],-0.584
same,z-score,[4],-0.993
same,z-score,[5],-1.03
same,z-score,[6],-0.437
same,z-score,[7],-2.09 (inactive)
same,z-score,[8],0.309
same,z-score,[9],-0.958
same,z-score,[10],-0.232 (inactive)
same,z-score,[11],-0.21
same,z-score,[12],0.532 (inactive)
same,z-score,[13],-0.292 (inactive)
same,composite z-score,[14],-0.0613 (inactive)
same,z-score,[15],1.68 (inactive)
same,z-score,[16],1.13 (inactive)
same,z-score,[17],-0.442 (inactive)
same,z-score,[18],-0.457 (inactive)
same,z-score,[19],-0.621
same,composite z-score,[20],0.152
C=CCC(OC(C)=O)[C@@H]1[C@@H](N(Cc2ccc(-c3cccc(C(F)(F)F)c3)o2)C(=O)Cc2ccc(F)cc2)c2cc(OCCCO)ccc2N1C(=O)Cc1ccc2ccccc2c1 (stereo not given in full),z-score,[1],-0.92
same,z-score,[2],1.1
same,z-score,[3],-0.0416
same,z-score,[4],-1.7
same,z-score,[5],-0.261
same,z-score,[6],1.8
same,z-score,[7],0.978 (inactive)
same,z-score,[8],-0.0117
same,z-score,[9],0.0602
same,z-score,[10],0.623 (inactive)
same,z-score,[11],0.533
same,z-score,[12],0.658 (inactive)
same,z-score,[13],0.647 (inactive)
same,composite z-score,[14],-1.35 (inactive)
same,z-score,[15],1.13 (inactive)
same,z-score,[16],-0.245 (inactive)
same,z-score,[17],-0.241 (inactive)
same,z-score,[18],-0.088 (inactive)
same,z-score,[19],0.0748
same,composite z-score,[20],-0.132
COC(=O)[C@@]1(Cc2ccccc2)[C@H]2c3cc(C(=O)N(C)C)n(CCO)c3C[C@H]2CN1C(=O)c1ccccc1,z-score,[1],-1.33
same,z-score,[2],0.18
same,z-score,[3],-0.28
same,z-score,[4],-0.0531
same,z-score,[5],-1.99
same,z-score,[6],-0.92
same,z-score,[7],-2.92 (inactive)
same,z-score,[8],0.127
same,z-score,[9],-0.787
same,z-score,[10],-0.723 (inactive)
same,z-score,[11],-0.546
same,z-score,[12],1.24 (inactive)
same,z-score,[13],-1.28 (inactive)
same,composite z-score,[14],0.0058 (inactive)
same,z-score,[15],0.274 (inactive)
same,z-score,[16],0.329 (inactive)
same,z-score,[17],-0.751 (inactive)
same,z-score,[18],-0.217 (inactive)
same,z-score,[19],-1.11
same,composite z-score,[20],-0.0152
